MEKK3 PB1 HTS = modulators (inhibitors or enhancers) of MEK5 binding to human MEKK3 PB1 domain; bead-based flow cytometry, Alexa488-MEK5 binding to MEKK3; actives lie on both sides; 0 = blocked by unlabeled MEK5, 100 = vehicle; 290,000 tested, 1.4% active; binding response (% of control), % at 10 µM; Q99759; AID 1529;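 active = binding response more than 3 SD above or below the average of its plate-row segment, actives on both sides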;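 note: Alexa488 bead fluorescence after subtracting the streptavidin-only scavenger bead signal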
MEKK2wt PB1 HTS = raises or lowers MEK5 binding to wildtype human MEKK2 PB1 domain | binding response (% of control), % at 10 µM | bead flow cytometry, Alexa488-MEK5 binding to MEKK2 WT; actives lie on both sides | AID 1531 | Q9Y2U5 | 290,000 tested, 1.1% active; in the data active = binding response below about 67% or above about 130%
MEKK2 mut-MEK5 = signal of MEK5 binding to mutant human MEKK2 PB1 domain; bead flow cytometry, Alexa488-MEK5 binding to MEKK2 mutant; 290,000 tested, 0.35% active; percent response, % at 10 µM; AID 1530; in the data active = percent response above about 24%, passing the limit was not always enough
VLA-4 inh = inhibition in a human VLA-4 binding assay; inhibition, % (about 7 µM as worked out from the volumes in the protocol); P13612; 330,000 tested, 0.2% active; VLA-4 expressing cells, ligand binding flow cytometry; in the data active = inhibition above about 50%
Target sequence (P13612 whole entry, looked up): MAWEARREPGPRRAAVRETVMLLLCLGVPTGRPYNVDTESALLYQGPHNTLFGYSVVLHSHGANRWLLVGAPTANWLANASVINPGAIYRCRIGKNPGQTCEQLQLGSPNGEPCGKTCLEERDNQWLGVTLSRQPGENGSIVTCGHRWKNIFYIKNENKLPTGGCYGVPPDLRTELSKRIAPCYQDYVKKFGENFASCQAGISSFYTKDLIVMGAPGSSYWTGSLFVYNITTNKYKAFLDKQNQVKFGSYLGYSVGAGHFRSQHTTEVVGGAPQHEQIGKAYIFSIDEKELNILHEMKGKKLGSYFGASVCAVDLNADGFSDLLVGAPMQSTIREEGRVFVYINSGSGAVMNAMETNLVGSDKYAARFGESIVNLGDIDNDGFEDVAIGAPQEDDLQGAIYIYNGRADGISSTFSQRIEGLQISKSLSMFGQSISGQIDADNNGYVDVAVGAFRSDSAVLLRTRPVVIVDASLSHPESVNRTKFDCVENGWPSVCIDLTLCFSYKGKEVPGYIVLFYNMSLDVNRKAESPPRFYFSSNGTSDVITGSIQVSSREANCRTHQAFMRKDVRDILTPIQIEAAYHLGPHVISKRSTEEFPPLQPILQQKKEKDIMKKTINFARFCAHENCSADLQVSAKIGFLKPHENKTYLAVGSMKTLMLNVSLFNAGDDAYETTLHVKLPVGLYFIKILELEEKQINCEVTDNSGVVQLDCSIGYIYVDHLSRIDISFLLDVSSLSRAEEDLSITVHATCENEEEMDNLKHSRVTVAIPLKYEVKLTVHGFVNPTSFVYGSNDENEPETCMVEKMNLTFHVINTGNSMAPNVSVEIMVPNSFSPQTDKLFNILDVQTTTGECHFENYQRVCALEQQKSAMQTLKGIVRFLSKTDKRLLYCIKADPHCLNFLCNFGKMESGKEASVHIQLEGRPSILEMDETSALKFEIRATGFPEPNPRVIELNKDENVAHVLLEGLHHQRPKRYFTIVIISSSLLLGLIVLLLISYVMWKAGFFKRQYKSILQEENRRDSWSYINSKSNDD
MEKK2wt confirm = raises or lowers MEK5 binding to wildtype human MEKK2, retest; AID 1892; bead flow cytometry, Alexa488-MEK5 binding to MEKK2 WT; actives lie on both sides; 5,900 tested, 2.4% active; shares compounds with MEKK3 PB1 HTS; binding response (% of control), % at 10 µM; in the data active = binding response below about 16% or above about 210%; inactive = in between
MEKK2mut-MEK5 = signal of MEK5 binding to mutant human MEKK2, retest | shares compounds with MEKK3 PB1 HTS | percent response, % at 10 µM | bead flow cytometry, Alexa488-MEK5 binding to MEKK2 mutant | 5,900 tested, 2% active; in the data active = percent response mostly above about 71%, no sharp cut-off; inactive = mostly below about 38%;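 note: higher means compound restores mutant binding toward wildtype level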
MEKK3 confirm = confirmation of inhibitors of MEK5 binding to human MEKK3; shares compounds with MEKK3 PB1 HTS; bead flow cytometry, Alexa488-MEK5 binding to MEKK3; hits give low values; binding response (% of control), % at 10 µM; 5,900 tested, 1.8% active;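 active = binding response below 72% of control, or above a set upper limit, though filed actives all read lower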;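 note: 100% = DMSO only wells and 0% = binding blocked by excess unlabeled MEK5; lower values mean stronger disruption of MEK5 binding to MEKK3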
Starred values were filed as active, the others as inactive; ! = a repeat was not active; [ ] = dose if it differs, or a comment. The list is not random: actives were taken first. Their share in the collection is about 2.2%.

How did O=S(=O)(c1ccc(Br)s1)N1CCC2(CC1)OCCO2 do in these assays?
MEKK3 PB1 HTS: 99; MEKK2wt PB1 HTS: 101; MEKK2 mut-MEK5: -2; VLA-4 inh: 8

What do the screens show for `Cc1ccc(S(=O)(=O)n2[nH]c(=O)cc2NC(=O)c2cccs2)cc1`?
MEKK3 PB1 HTS: 1.0*[inhibitor]; MEKK2wt PB1 HTS: -4.0*[inhibitor]; MEKK2 mut-MEK5: 2; VLA-4 inh: 10; MEKK2wt confirm: 94; MEKK2mut-MEK5: -5; MEKK3 confirm: 98

Results for COc1ccc(C[C@@H]2CN3C(=NC[C@@H]3Cc3ccc(O)cc3)N2C[C@H](C)NC(=O)CCC2CCCCC2)cc1 ?
MEKK3 PB1 HTS: 1.0*[inhibitor]; MEKK2wt PB1 HTS: 135*; MEKK2 mut-MEK5: 9; VLA-4 inh: 16; MEKK2wt confirm: 155; MEKK2mut-MEK5: 53; MEKK3 confirm: 107

Results for O=C(NCCC(=O)N1CCc2ccccc21)c1ccccc1Cl ?
MEKK3 PB1 HTS: 102; MEKK2wt PB1 HTS: 106; MEKK2 mut-MEK5: 7; VLA-4 inh: 4

How did Cc1cc(C(=O)NC2=NCCS2)c2ccccc2n1 do in these assays?
MEKK3 PB1 HTS: 132*; MEKK2wt PB1 HTS: 118; MEKK2 mut-MEK5: 5; VLA-4 inh: 10; MEKK2wt confirm: 105; MEKK2mut-MEK5: 5; MEKK3 confirm: 106

Results for Cc1ccc(-n2cc(CN3CCC(CO)(Cc4cccc(C(F)(F)F)c4)CC3)cn2)cc1 ?
MEKK3 PB1 HTS: 112; MEKK2wt PB1 HTS: 227*; MEKK2 mut-MEK5: 123*; VLA-4 inh: 0; MEKK2wt confirm: 152; MEKK2mut-MEK5: 17; MEKK3 confirm: 96

Results for O=C(O)c1cc(Cl)c(Cl)cc1C(=O)NCc1ccco1 ?
MEKK3 PB1 HTS: 106; MEKK2wt PB1 HTS: 105; MEKK2 mut-MEK5: 1; VLA-4 inh: 4

What do the screens show for `COc1ccc2cc(C=NS(=O)(=O)c3ccc(C)cc3)n(C)c2c1`?
VLA-4 inh: 0

What do the screens show for `O=C(/C=C/c1ccccc1)NNC(=O)c1cccc(Cl)c1`?
MEKK3 PB1 HTS: 101; MEKK2wt PB1 HTS: 101; MEKK2 mut-MEK5: 0; VLA-4 inh: 0

Results for N=C(N)N1CCN(Cc2ccccc2)CC1 ?
MEKK3 PB1 HTS: 103; MEKK2wt PB1 HTS: 107; MEKK2 mut-MEK5: 4; VLA-4 inh: 0

Results for COc1ccc(C)cc1NC(=O)c1ccc(NS(=O)(=O)c2cccc3cccnc23)cc1 ?
MEKK3 PB1 HTS: 131*; MEKK2wt PB1 HTS: 111; MEKK2 mut-MEK5: 26; VLA-4 inh: 1; MEKK2wt confirm: 97; MEKK2mut-MEK5: -1; MEKK3 confirm: 102

What do the screens show for `COc1ccc(C(=O)NCCS(=O)(=O)N2CCOCC2)cc1`?
VLA-4 inh: 14

Results for Cc1ccc(C)c(NC(=S)NNC(=O)c2csc(C)c2C)c1 ?
MEKK3 PB1 HTS: 2.0*[inhibitor]; MEKK2wt PB1 HTS: 2.0*[inhibitor]; MEKK2 mut-MEK5: 1; VLA-4 inh: 24; MEKK2wt confirm: 104; MEKK2mut-MEK5: -2; MEKK3 confirm: 105

What do the screens show for `CCc1cccc(NC(=O)C2CCCN2S(=O)(=O)c2ccc3c(c2)n(C)c(=O)c(=O)n3C)c1` (configuration not stated)?
MEKK3 PB1 HTS: 71*[inhibitor]; MEKK2wt PB1 HTS: 70; MEKK2 mut-MEK5: -15; VLA-4 inh: -3; MEKK2wt confirm: 127; MEKK2mut-MEK5: 20; MEKK3 confirm: 108

What do the screens show for `CCn1c(=S)sc2c(=O)n(CC(=O)NCCCc3ccccc3)c(C)nc21`?
MEKK3 PB1 HTS: 100; MEKK2wt PB1 HTS: 99; MEKK2 mut-MEK5: -4; VLA-4 inh: -1

What do the screens show for `COCCN(C(=S)Nc1ccc(OC)cc1)C1CCN(C(C)C)CC1`?
MEKK3 PB1 HTS: 134*; MEKK2wt PB1 HTS: 109; MEKK2 mut-MEK5: 1; VLA-4 inh: 4; MEKK2wt confirm: 100; MEKK2mut-MEK5: 7; MEKK3 confirm: 105

How did CN(C)CCCN(C(=O)c1ccco1)c1nc2cc3c(cc2s1)OCO3 do in these assays?
MEKK3 PB1 HTS: 102; MEKK2wt PB1 HTS: 109; MEKK2 mut-MEK5: 5; VLA-4 inh: 23

Results for Cc1oc2c(c1C(=O)Nc1cccc3ccccc13)CCCC2 ?
MEKK3 PB1 HTS: 97; MEKK2wt PB1 HTS: 97; MEKK2 mut-MEK5: 3; VLA-4 inh: 6

Results for CCN1CCN(CCNC(=O)c2ccc(/C=C3\Sc4ccccc4N(Cc4ccccc4F)C3=O)cc2)CC1 ?
MEKK3 PB1 HTS: 103; MEKK2wt PB1 HTS: 121; MEKK2 mut-MEK5: 2; VLA-4 inh: 3

How did Cc1ccc(C2CC(=O)N(c3ccc(F)cc3)C3=C2C(=O)CCC3)cc1 (configuration not stated) do in these assays?
MEKK3 PB1 HTS: 123*; MEKK2wt PB1 HTS: 120; MEKK2 mut-MEK5: 7; VLA-4 inh: -22; MEKK2wt confirm: 95; MEKK2mut-MEK5: -6; MEKK3 confirm: 98

What do the screens show for `COc1ccccc1N1CCN(C(=O)c2cccc(S(=O)(=O)N3CCCCCC3)c2)CC1`?
VLA-4 inh: -5

How did CCCCCc1cc(=O)oc2c(C(CCN3CCCC(C)C3)c3ccc4c(c3)OCO4)c(OC)cc(OC)c12 (configuration not stated) do in these assays?
MEKK3 PB1 HTS: 122*; MEKK2wt PB1 HTS: 302*; MEKK2 mut-MEK5: 74*; VLA-4 inh: 18; MEKK2wt confirm: 270*; MEKK2mut-MEK5: 109*; MEKK3 confirm: 118

Results for COCCCNC(=S)NNC(=O)c1ccoc1C ?
MEKK3 PB1 HTS: 74*[inhibitor]; MEKK2wt PB1 HTS: 101; MEKK2 mut-MEK5: -3; VLA-4 inh: -6; MEKK2wt confirm: 105; MEKK2mut-MEK5: 1; MEKK3 confirm: 102

Results for Cc1cc(C)c(NC(=O)CN2CCN(c3ccccn3)CC2)c(C)c1 ?
MEKK3 PB1 HTS: 101; MEKK2wt PB1 HTS: 102; MEKK2 mut-MEK5: 1; VLA-4 inh: -7

How did CCOC(=O)Cc1csc(NC(=S)NC(=O)c2ccc(Cl)cc2)n1 do in these assays?
MEKK3 PB1 HTS: 102; MEKK2wt PB1 HTS: 100; MEKK2 mut-MEK5: 1; VLA-4 inh: -1

How did COC(=O)CCC(=O)OC1(C)C(=O)C2=CN(Cc3ccc(OC)cc3)C(c3ccc(OC)cc3)=CC2=C(Br)C1=O (configuration not stated) do in these assays?
MEKK3 PB1 HTS: 59; MEKK2 mut-MEK5: 11; VLA-4 inh: -20
